This passage reports growth results from PubChem BioAssay (NCI).

Molecules are shown by their SMILES. About 83,000 compounds went through this panel and 20% of them were active in at least one assay; those are over-represented in the sample as a whole.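 Cells were grown in 96-well plates and exposed to the test compound at a single concentration for 48 hours; results are reported as percent growth, with values below 10 considered active.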 A number with no mark means an inactive call. Activity calls are given as the source filed them.

Some test systems named below: NCI-H23 lung; NCI-H226 lung; NCI-H322M lung; HOP-62 NSCLC; NCI-H460 lung; HOP-92 NSCLC; NCI-H522 lung; A549/ATCC NSCLC; 786-0 renal; COLO 205 colon; DU-145 prostate; K-562 leukemia; MALME-3M melanoma; MDA-MB-231 breast; RXF 393 renal; SF-268 CNS; SF-295 CNS; SF-539 CNS; UACC-257 melanoma; M14 melanoma.
What all share (test): NCI-60 one-dose screen, 48 h (100 = growth as untreated, 0 = no growth, -100 = all killed)
What all share (conditions): 10 µM unless noted

Consider `COC(=O)/C=C1/SC(=Nc2ccc(F)cc2)N(CCc2c[nH]c3ccc(O)cc23)C1=O`, for which the growth with NCI-H23 lung is 62.2%; with NCI-H226 lung it was 62.5%; in the assay on NCI-H322M lung, 92.1%; in the assay with HOP-62 NSCLC, 27.6%; in the assay on NCI-H460 lung, 25.3%; in the assay on HOP-92 NSCLC, 40.2%. The growth in the assay with NCI-H522 lung is 23.6%; in the assay on A549/ATCC NSCLC, 69.5%; in the assay on 786-0 renal it was 40.6%; with COLO 205 colon, 78.2%; in the assay on DU-145 prostate, 37.2%; in the assay on K-562 leukemia, 37.7%. For the same compound, the growth in the assay on MALME-3M melanoma is 58.9%; in the assay with MDA-MB-231 breast it was 59.3%; in the assay on RXF 393 renal, 32%; in the assay on SF-268 CNS it was 45.9%; in the assay with SF-295 CNS it was 61.5%; in the assay on SF-539 CNS, 45.3%. Besides, the growth with UACC-257 melanoma was 39.4%; in the assay with M14 melanoma, 40.1%.

`CN(C)Cc1ccc(NC(=O)c2cncc(C#Cc3cnc(N)c4ncccc34)c2)cc1C(F)(F)F`: the growth was 42.1% in the assay on NCI-H23 lung; 76.7% in the assay on NCI-H226 lung; 97% with NCI-H322M lung; 79.8% in the assay on HOP-62 NSCLC; 13.3% in the assay with NCI-H460 lung; 73.9% with HOP-92 NSCLC. For the same compound, the growth was 94.6% with NCI-H522 lung; -15.4% (active) with A549/ATCC NSCLC; -73.4% (active) in the assay with 786-0 renal; 44.6% in the assay with COLO 205 colon; 64.1% in the assay on DU-145 prostate; -26.1% (active) in the assay with K-562 leukemia. Moreover, the growth with MALME-3M melanoma is -6.72% (active); in the assay on MDA-MB-231 breast, -68.6% (active); in the assay on RXF 393 renal, -49.1% (active); in the assay with SF-268 CNS, 55.9%; in the assay on SF-295 CNS, 76.4%; in the assay with SF-539 CNS, 58.4%. Also, the figures for the growth in the assay with UACC-257 melanoma and with M14 melanoma were 36.9% and -54.7% (active), respectively.

As to `CCNC(=O)N1CCc2c(Br)c3c(c(OC)c2C1Cc1ccc(OC)cc1)OCO3` (stereo not given), the growth in the assay with NCI-H23 lung was 60.8%; with NCI-H226 lung it was 70.8%; in the assay with NCI-H322M lung, 52.9%; with HOP-62 NSCLC, 36.3%; in the assay with NCI-H460 lung it was 15.2%; with HOP-92 NSCLC, 40.6%. Moreover, the growth with NCI-H522 lung is 25.5%; with A549/ATCC NSCLC, 34.2%; with 786-0 renal, 31.2%; in the assay on COLO 205 colon, 3.06% (active); in the assay on DU-145 prostate, 54.5%; in the assay with K-562 leukemia it was 20%. Also, the growth in the assay on MALME-3M melanoma is 33.8%; with MDA-MB-231 breast it was 47.3%; in the assay on RXF 393 renal, 17%; with SF-268 CNS, 43.5%; in the assay with SF-295 CNS, 25.5%; in the assay with SF-539 CNS, 22.6%. In addition, the growth in the assay with UACC-257 melanoma was 65.4%; in the assay with M14 melanoma it was 11.6%.

With `CCCCCCCCn1ccc2cc(NC(=O)CN3CCN(c4cc(C)nc(Cl)n4)CC3)ccc21`, the growth in the assay with NCI-H23 lung was 81.7%; in the assay with NCI-H226 lung, 82.2%; in the assay with NCI-H322M lung, 89.5%; with HOP-62 NSCLC, 119%; in the assay on NCI-H460 lung it was 91.8%; in the assay on HOP-92 NSCLC it was 81.1%. Besides, the growth in the assay on NCI-H522 lung was 76.2%; in the assay on A549/ATCC NSCLC, 87.4%; in the assay on 786-0 renal, 94.6%; with COLO 205 colon it was 106%; in the assay on DU-145 prostate it was 93.8%; in the assay on K-562 leukemia it was 63.1%. The growth with MALME-3M melanoma is 95.3%; with MDA-MB-231 breast it was 94.8%; with RXF 393 renal, 69.2%; in the assay on SF-268 CNS, 90.3%; in the assay with SF-295 CNS, 83.7%; in the assay with SF-539 CNS, 92.8%. Also, the results for the growth with UACC-257 melanoma and in the assay on M14 melanoma were 92.8% and 89.4%, respectively.

As for `N[C@@H]1CCC[C@H]1NCCCCN1C(=O)c2cccc3cc([N+](=O)[O-])cc(c23)C1=O`, the growth with NCI-H23 lung was 39.3%; in the assay on NCI-H226 lung it was 11%; in the assay on NCI-H322M lung, 41.2%; in the assay with HOP-62 NSCLC, 31.7%; with NCI-H460 lung, 6.71% (active); in the assay with HOP-92 NSCLC it was 34.5%. In addition, the growth was 40.6% with NCI-H522 lung; 22.4% with A549/ATCC NSCLC; 25% in the assay with 786-0 renal; 22.8% with COLO 205 colon; 22.2% in the assay on DU-145 prostate; 18.6% in the assay with K-562 leukemia. For the same compound, the growth was 57.5% with MALME-3M melanoma; 45.1% in the assay on MDA-MB-231 breast; 32.3% in the assay with RXF 393 renal; 34.3% in the assay on SF-268 CNS; 55.5% with SF-295 CNS; 32.7% in the assay with SF-539 CNS. For the same compound, the results for the growth in the assay on UACC-257 melanoma and in the assay on M14 melanoma were 61.2% and 63.7%, respectively.

For `COc1ccc(/C=C2\CN(C(=O)C(Cl)Cl)C/C(=C\c3ccc(OC)c(OC)c3)C2=O)cc1OC`, the growth in the assay with NCI-H23 lung is -51.8% (active); with NCI-H226 lung it was 42.8%; in the assay with NCI-H322M lung, 30%; in the assay on HOP-62 NSCLC, 34.3%; with NCI-H460 lung it was -51.9% (active); in the assay on HOP-92 NSCLC, -7.03% (active). Further, the growth with NCI-H522 lung is -14.1% (active); in the assay on A549/ATCC NSCLC, 4.8% (active); in the assay with 786-0 renal it was -94.9% (active); with COLO 205 colon it was -2.98% (active); in the assay on DU-145 prostate, -16% (active); in the assay on K-562 leukemia, 4.57% (active). Further, the growth in the assay on MALME-3M melanoma is -70.9% (active); in the assay on MDA-MB-231 breast, 7.12% (active); with RXF 393 renal, -67.1% (active); in the assay on SF-268 CNS, 17.8%; with SF-295 CNS it was -39.6% (active); with SF-539 CNS, -23.8% (active). Also, the growth in the assay on UACC-257 melanoma was 18.4%; with M14 melanoma, -72.6% (active).

Regarding `O=CN1N=C(c2cccc(Nc3ccnc4cc(Cl)ccc34)c2)CC1c1ccc(Cl)cc1` (stereo not given), the growth in the assay with NCI-H23 lung was 1.81% (active); in the assay with NCI-H226 lung, 59.4%; with NCI-H322M lung it was 59.6%; in the assay on HOP-62 NSCLC it was 24.2%; with NCI-H460 lung it was 19.3%; in the assay on HOP-92 NSCLC, 21.9%. In addition, the growth in the assay on NCI-H522 lung was -17.4% (active); in the assay with A549/ATCC NSCLC, 34.3%; in the assay on 786-0 renal, 28.8%; in the assay with COLO 205 colon, -9.28% (active); with DU-145 prostate, 23.8%; with K-562 leukemia it was 15.8%. Further, the growth in the assay on MALME-3M melanoma is 44.4%; in the assay on MDA-MB-231 breast it was 30.2%; in the assay on RXF 393 renal, -4.85% (active); in the assay with SF-268 CNS, 37.1%; with SF-295 CNS it was 11.7%; in the assay with SF-539 CNS it was 19.2%. Moreover, the growth is 52.8% with UACC-257 melanoma and 21.7% in the assay on M14 melanoma.

`COCCn1cc(-c2csc(-c3c[nH]c4ccc(F)cc34)n2)c2cccnc21`: the growth in the assay on NCI-H23 lung is 34.8%; with NCI-H226 lung, 57.5%; with NCI-H322M lung, 63.2%; with HOP-62 NSCLC, 44%; in the assay with NCI-H460 lung, 15.1%; in the assay on HOP-92 NSCLC it was 38%. For the same compound, the growth with NCI-H522 lung was -11.7% (active); in the assay on A549/ATCC NSCLC, 22.1%; in the assay with 786-0 renal it was 40.4%; in the assay on COLO 205 colon it was 11.5%; in the assay with DU-145 prostate, 64.6%; with K-562 leukemia it was 8.38% (active). In addition, the growth in the assay with MALME-3M melanoma was 45%; with MDA-MB-231 breast, 27.5%; in the assay with RXF 393 renal, 65%; with SF-268 CNS it was 46.5%; in the assay with SF-295 CNS it was 16.1%; in the assay on SF-539 CNS it was 46.8%. For the same compound, the growth with UACC-257 melanoma was 36.5%; in the assay with M14 melanoma it was 13.2%.
